Test results taken from paper PMC11995724, “Antibiotic target discovery by integrated phenotypic and activity-based profiling of electrophilic fragments” (Cell chemical biology, 2025).
Out of some 3,200 compounds screened, about 110 (3.4%) showed an effect of 50% or more. The entries come from a sample that favours strong results as a whole.

system: T1, V. cholerae SAD30; set-up: species or system S. aureus MSSA476 (TSB) or V. cholerae SAD30 (LB); 384-well bacterial growth screen at 25 uM, OD600 relative to DMSO control; conditions: relative growth, OD600, LB; 25 µM; inhibitor
T1 construct: SAD30

| Structure (SMILES) | % of control remaining [%] |
| --- | --- |
| CC(Cl)C(=O)Nc1cccc(Cl)c1 (centres unmarked) [5-H22, 2-chloro-N-(3-chlorophenyl)propanamide] | 106.42 |
| O=C1C=CC(=O)N1c1ccc(F)cc1F [10-F15, 1-(2,4-difluorophenyl)-2,5-dihydro-1H-pyrrole-2,5-dione] | 26.4952 |
| Cc1ccc(-n2c(C)cc(C(=O)CCl)c2C)cc1C [10-B14, 2-chloro-1-[1-(3,4-dimethylphenyl)-2,5-dimethyl-1H-pyrrol-3-yl]ethan-1-one] | 97.5648 |
| COC(=O)c1ccccc1NC(=O)CCl [5-B12, methyl 2-(2-chloroacetamido)benzoate] | 89.6081 |
| CC(Cl)C(=O)Nc1ccccc1[N+](=O)[O-] (stereo not drawn) [4-G18, 2-chloro-N-(2-nitrophenyl)propanamide] | 96.0966 |
| C=CC(=O)N[C@H]1CCN(S(=O)(=O)c2ccccc2)C1 [3-P11, N-[(3S)-1-(benzenesulfonyl)pyrrolidin-3-yl]prop-2-enamide] | 106.205 |
| C=CC(=O)Nc1cc(Cl)cc(C)c1OC [1-E16, N-(5-chloro-2-methoxy-3-methylphenyl)prop-2-enamide] | 87.145 |
| C=CC(=O)N(Cc1cn2ccccc2n1)C1CC1 [3-J21, N-cyclopropyl-N-({imidazo[1,2-a]pyridin-2-yl}methyl)prop-2-enamide] | 90.3253 |
| C=CC(=O)NC1CC(C)Cc2cc(OC)ccc21 (centres unmarked) [3-L17, N-(6-methoxy-3-methyl-1,2,3,4-tetrahydronaphthalen-1-yl)prop-2-enamide] | 87.3259 |
| C=CC(=O)N1CCC(C(=O)N2CCC[C@H]2c2ncn[nH]2)CC1 [2-D12, 1-{4-[(2S)-2-(1H-1,2,4-triazol-5-yl)pyrrolidine-1-carbonyl]piperidin-1-yl}prop-2-en-1-one] | 91.1223 |
| C=CC(=O)N(Cc1c(F)cc(C)cc1Cl)C1CCCOCC1 (stereo not drawn) [2-A13, N-[(2-chloro-6-fluoro-4-methylphenyl)methyl]-N-(oxepan-4-yl)prop-2-enamide] | 81.8585 |
| O=C1C=CC(=O)N1CCCCO [10-K07, 1-(4-hydroxybutyl)-2,5-dihydro-1H-pyrrole-2,5-dione] | 17.4557 |
| CC(C)Oc1ccc2[nH]cc(C(=O)CCl)c2c1 [10-E03, 2-chloro-1-[5-(propan-2-yloxy)-1H-indol-3-yl]ethan-1-one] | 105.669 |
| Cc1cc(C(=O)CCl)c(C)n1CCc1cccs1 [10-F16, 2-chloro-1-{2,5-dimethyl-1-[2-(thiophen-2-yl)ethyl]-1H-pyrrol-3-yl}ethan-1-one] | 110.189 |
| COc1ccc(OC)c(C(C)NC(=O)CCl)c1 (centres unmarked) [4-M19, 2-chloro-N-[1-(2,5-dimethoxyphenyl)ethyl]acetamide] | 102.48 |
| CN(C)C(=O)c1csc(C(=O)CCl)c1 [10-I07, 5-(2-chloroacetyl)-N,N-dimethylthiophene-3-carboxamide] | 105.981 |

| Structure (SMILES) | % of control remaining [%] |
| --- | --- |
| C=CC(=O)N1CCC(C(=O)Oc2ccc(NC(C)=O)cc2)CC1 [3-M16, 4-acetamidophenyl 1-(prop-2-enoyl)piperidine-4-carboxylate] | 96.1478 |
| COC(=O)c1cccc(C(=O)CCl)c1 [10-I11, methyl 3-(2-chloroacetyl)benzoate] | 32.4177 |
| C=CC(=O)NCc1ccc2oc(=O)n(C)c2c1 [2-L15, N-[(3-methyl-2-oxo-2,3-dihydro-1,3-benzoxazol-5-yl)methyl]prop-2-enamide] | 88.6519 |
| COc1ccc2c(c1)OCCN(C(=O)C(C)Cl)C2 (centres unmarked) [7-E04, 2-chloro-1-(8-methoxy-2,3,4,5-tetrahydro-1,4-benzoxazepin-4-yl)propan-1-one] | 86.04 |
| CCc1ccc(CC)c(C(=O)CCl)c1 [10-H14, 2-chloro-1-(2,5-diethylphenyl)ethan-1-one] | 95.8504 |
| Cc1cc(C(=O)O)ccc1N1C(=O)C=CC1=O [10-G22, 4-(2,5-dioxo-2,5-dihydro-1H-pyrrol-1-yl)-3-methylbenzoic acid] | 102.864 |
| CC(Cl)C(=O)Nc1ccccc1Sc1ccccc1 (centres unmarked) [6-H10, 2-chloro-N-[2-(phenylsulfanyl)phenyl]propanamide] | 56.4224 |
| O=C(CCl)Cc1cccc(F)c1F [10-K17, 1-chloro-3-(2,3-difluorophenyl)propan-2-one] | 0.1559 |
| COc1ccc(Cl)cc1N1C(=O)C=CC1=O [10-K10, 1-(5-chloro-2-methoxyphenyl)-2,5-dihydro-1H-pyrrole-2,5-dione] | 24.1574 |
| O=C1C=CC(=O)N1c1ccc(SC(F)F)cc1 [10-A18, 1-{4-[(difluoromethyl)sulfanyl]phenyl}-2,5-dihydro-1H-pyrrole-2,5-dione] | 28.9889 |
| CCN(CC)c1ccc(NC(=O)CCl)cc1 [6-N10, 2-chloro-N-[4-(diethylamino)phenyl]acetamide] | 90.5489 |
| O=C(CCl)NC(c1cc(F)ccc1F)C(F)F (centres unmarked) [7-F22, 2-chloro-N-[1-(2,5-difluorophenyl)-2,2-difluoroethyl]acetamide] | 92.5161 |
| Cn1cc(C=C(C#N)C(=O)Nc2ccccc2F)c(-c2ccncc2)n1 [9-L15, 2-cyano-N-(2-fluorophenyl)-3-[1-methyl-3-(pyridin-4-yl)-1H-pyrazol-4-yl]prop-2-enamide] | 89.6669 |
| N#Cc1ccc(C(=O)CCl)cc1 [10-F10, 4-(2-chloroacetyl)benzonitrile] | 0 |
| Cc1cc(C(=O)CCl)c(C)n1C(C)c1ccccc1 (centres unmarked) [10-P17, 2-chloro-1-[2,5-dimethyl-1-(1-phenylethyl)-1H-pyrrol-3-yl]ethan-1-one] | 96.4738 |
| C=CC(=O)N(Cc1ccc(Cl)cc1Cl)CC1CCC(O)C1 (centres unmarked) [1-B04, N-[(2,4-dichlorophenyl)methyl]-N-[(3-hydroxycyclopentyl)methyl]prop-2-enamide] | 107.949 |
